Compound activity (PubChem)
ANO1 block = inhibitors of mouse TMEM16A calcium-activated chloride channel | Q8BHY3 | HEK293 TMEM16A/YFP iodide influx fluorescence, ionomycin | normalized B-score (activity score, 25-100; higher = stronger inhibition) at 10 µM | actives 1.2% (n = 310,000);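 active = ratio plate-corrected score three or more library SD toward inhibition, starting fluorescence score within five deviations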;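 note: score derived from kinetic fluorescence span divided by baseline fluorescence per well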
CHT block = inhibitors of human choline transporter CHT; Q9GZV3; CHT-expressing cells, membrane potential dye, choline response; hits give low values; B-score at 10 µM; actives 0.86% (n = 310,000); AID 488975;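 active = B-score over 3 SD under the library average, and starting fluorescence ratio not unusually high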;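 note: choline stimulus applied at its EC90 after an EC20 pre-addition; B-score computed on integrated fluorescence ratio after choline addition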
ANO1 activ = activates or potentiates the mouse TMEM16A chloride channel. Q8BHY3. HEK293 TMEM16A/YFP-H148Q/I152L, iodide quench fluorescence; hits give low values. B-score at 10 µM. actives 0.3% (n = 340,000). AID 623877;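 active = fluorescence-ratio B-score plate-corrected deviation score at least 3 library SD below zero, with starting fluorescence score within 5 deviations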;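 note: channel opened by trigger with iodide after compound preincubation; score built on the fluorescence ratio of max minus min over baseline; more negative score means more quench and so TMEM16A activation or potentiation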
CHT allo act = human CHT allosteric activation; Q9GZV3; CHT-expressing cells, membrane potential dye, choline EC20; hits give high values; LV-AA mutant CHT in HEK293 cells; B-score at 10 µM; actives 0.49% (n = 310,000);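 active = initial fluorescence not abnormally high and integrated response B-score, plate-corrected, over 3 SD above library mean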
CHT inh conf = human CHT inhibition, confirmatory screen | AID 493221 | actives 70% (n = 2,400) | CHT activity remaining % of control (hits give low values), % at 10 µM | shares compounds with CHT block | CHT-expressing cells, choline membrane potential dye; LV-to-AA substituted CHT, HEK293 cells;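 active = choline transporter activity left, mean of duplicates at 10 µM, below buffer-only control mean minus 3 SD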;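 note: depolarization triggered by choline at its EC90 following an EC20 pre-addition; 0% = hemicholinium-3 full block and 100% = buffer-only control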
HEK293 MPD ctr = counter-screen for CHT inhibitors: effect in parental HEK293 cells; membrane potential ratio readout (active if shifted either direction beyond buffer ±3SD; no single direction) at 10 µM; AID 493222; actives 4% (n = 2,400); membrane potential dye, choline response; active = decrease or increase beyond buffer ±3SD; shares compounds with CHT block;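 note: parental cells lack the transporter so any hit is non-specific; ratio is peak minus trough fluorescence over baseline after EC90 choline challenge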
TMEM16A reconf = reconfirmed blocker of mouse TMEM16A calcium-activated chloride channel; shares compounds with ANO1 block; HEK293 TMEM16A/YFP-H148Q, iodide quench fluorescence; ionomycin added to raise cell calcium; inhibition, % at 10 µM; actives 39% (n = 2,300); AID 652189;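 active = mean duplicate percent inhibition, scaled so buffer wells are 0 and the reference blocker 100, over three buffer SD above buffer mean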
HEK293 Ca mobil = counter-screen for TMEM16A inhibitors: effect on calcium mobilization; shares compounds with ANO1 block; TMEM16A/YFP HEK293, Fluo4 calcium mobilization; calcium response (% of ionomycin), % at 10 µM; actives 2% (n = 2,300); AID 652231;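 active = duplicate-averaged calcium signal over 20% of the ionomycin maximum, relative to buffer baseline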;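 note: each well's signal is peak minus trough fluorescence divided by its pre-addition baseline; 0% = buffer wells and 100% = ionomycin wells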
YFP-HEK293 quench = parental YFP-HEK293 iodide quench counter-screen activity. YFP ratio F(max-min)/F0 at 10 µM. shares compounds with ANO1 block. 2,300 tested, under 10 active. ionomycin;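 active = yellow fluorescent protein signal ratio exceeding the buffer control mean by over 5 SD of those controls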;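 note: ratio is mean of duplicate wells from kinetic YFP trace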
ClC-1 inh = rat ClC-1 inhibition, TMEM16A specificity screen. shares compounds with ANO1 block. 2,300 tested, under 10 active. CHO ClC-1-YFP, iodide influx fluorescence quench; iodide control reads 0, buffer control 100. ratio percent, % at 10 µM;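 active = duplicate-mean ratio percent above the mean of iodide-only control wells, which defines zero, plus 5 of their SD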;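 note: higher percent means stronger block of ClC-1 iodide influx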
Target sequence (P35524 whole entry, looked up): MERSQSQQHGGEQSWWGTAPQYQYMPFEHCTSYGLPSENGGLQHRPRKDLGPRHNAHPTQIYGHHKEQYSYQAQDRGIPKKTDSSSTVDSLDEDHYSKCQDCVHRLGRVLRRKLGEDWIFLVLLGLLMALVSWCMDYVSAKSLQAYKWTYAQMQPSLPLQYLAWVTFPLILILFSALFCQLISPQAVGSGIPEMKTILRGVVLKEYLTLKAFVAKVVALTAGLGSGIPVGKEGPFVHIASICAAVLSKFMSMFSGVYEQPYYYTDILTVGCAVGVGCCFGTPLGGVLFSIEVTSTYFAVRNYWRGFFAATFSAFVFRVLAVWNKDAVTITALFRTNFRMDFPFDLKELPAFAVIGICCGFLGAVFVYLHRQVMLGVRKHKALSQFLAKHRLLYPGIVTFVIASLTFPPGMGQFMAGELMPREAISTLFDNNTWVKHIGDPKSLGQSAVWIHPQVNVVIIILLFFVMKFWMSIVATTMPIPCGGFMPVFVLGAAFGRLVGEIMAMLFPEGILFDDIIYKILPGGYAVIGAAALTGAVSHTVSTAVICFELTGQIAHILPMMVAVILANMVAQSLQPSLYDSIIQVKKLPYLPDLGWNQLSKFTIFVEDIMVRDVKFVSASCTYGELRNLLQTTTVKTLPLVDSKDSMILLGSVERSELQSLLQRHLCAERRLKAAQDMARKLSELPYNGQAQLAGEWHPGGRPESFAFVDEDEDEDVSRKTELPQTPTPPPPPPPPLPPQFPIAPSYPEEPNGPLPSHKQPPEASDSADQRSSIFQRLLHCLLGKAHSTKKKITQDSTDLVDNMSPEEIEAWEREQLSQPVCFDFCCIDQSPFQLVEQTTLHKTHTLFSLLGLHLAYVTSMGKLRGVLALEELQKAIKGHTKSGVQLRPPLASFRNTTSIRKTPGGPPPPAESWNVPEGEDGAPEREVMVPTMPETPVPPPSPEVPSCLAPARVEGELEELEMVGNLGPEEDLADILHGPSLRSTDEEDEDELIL
Starred values were filed as active, the others as inactive; i = inactive; x = no result shown. Most compounds without a hit are left out; they make up all but 2.4% or so of the library.

SMILES	ANO1 block	CHT block	ANO1 activ	CHT allo act	CHT inh conf	HEK293 MPD ctr	TMEM16A reconf	HEK293 Ca mobil	YFP-HEK293 quench	ClC-1 inh
COc1cccc(/C=C2/CN(C)CC3=C2OC(N)=C(C#N)C3c2cccc(OC)c2)c1 (stereo unspecified)	i	i	i	i	x	x	i	i	-1.19	-10.0
CCOC(=O)c1c(NC(=O)CSc2ncn[nH]2)sc(C(=O)N(C)C)c1C	i	i	i	i	x	x	x	x	x	x
COc1ccccc1-c1ccc(SCC(=O)N2CCOCC2)nn1	i	i	i	i	x	x	x	x	x	x
CCc1cc(C(=O)COc2ccccc2F)c(O)cc1O	100*	-5.83*	i	i	i	i	47.0%*	i	-1.1	-12.0
Cc1[nH]n(-c2ccccc2)c(=O)c1N=Nc1c(O)cc(S(=O)(=O)N(C)C)c2ccccc12	100*	-8.45*	i	i	33.8%*	i	48.0%*	i	-0.95	-3.0
COc1ccc(C2CC(=O)C3=C(C2)Nc2ccccc2NC3c2coc3ccccc3c2=O)cc1OC (stereo unspecified)	i	i	i	i	x	x	x	x	x	x
Cc1ccccc1-c1nc(-c2ccc(NC(=O)c3cccs3)cc2)no1	i	i	i	i	x	x	i	i	-1.04	-7.0
CCOC(=O)[C@@H]1[C@H]2COc3cc(OC)ccc3[C@@H]2N2C(=O)N(c3cccc(Cl)c3)C(=O)[C@]12C	i	i	i	i	x	x	x	x	x	x
CCSC(=S)c1c(C)[nH]n(-c2ccccc2)c1=O	100*	-8.77*	i	i	i	i	29.0%*	i	-0.747	-8.0
Cc1ccc(NS(=O)(=O)c2cccc(C(=O)NC3CCN(Cc4ccccc4)CC3)c2)c(C)c1	x	x	i	x	x	x	x	x	x	x
N#C/C(=N\Nc1cccc(C(F)(F)F)c1)C(=O)c1ccsc1	25*	-10.1*	i	i	35.0%*	i	37.5%*	i	-1.08	-19.0
COc1ccc(C2C3=C(CC(C)(C)CC3=O)Nc3n[nH]c(C)c32)cc1 (stereo unspecified)	100*	-7.56*	i	i	i	i	i	i	-1	-8.0
COc1ccc(CN2C(=NC(=O)c3ccccc3)SC3CS(=O)(=O)CC32)cc1 (stereo unspecified)	i	i	i	i	x	x	x	x	x	x
Cn1c(SCC(=O)N2CCN(c3ccccc3)CC2)nnc1-c1ccccc1	i	-5.27*	i	i	61.6%*	i	x	x	x	x
O=C(Cn1c(=O)n(CCCCC(=O)NC2CCCC2)c(=O)c2ccccc21)NCCC1=CCCCC1	100*	-6.95*	i	i	i	i	i	i	-0.817	-3.0
COc1cc(CCCN2C(=O)C(=O)NC[C@H]2Cc2cccc3ccccc23)cc(OC)c1OC	i	-5.07*	i	i	45.0%*	i	x	x	x	x
O=C(Nc1ccccc1O)c1ccccc1O	100*	-8.85*	i	i	40.4%*	i	31.5%*	i	-1	-26.0
O=C(O)C1C(c2ccccc2)C(C(=O)OCCCO)C1c1ccccc1 (stereo unspecified)	i	i	i	i	x	x	x	x	x	x
COc1ccccc1NC(=O)c1ccc(C(=O)c2ccccc2)o1	100*	-4.99*	i	i	i	i	19.0%*	i	-0.961	1.0
Cc1ccc(SCC2(O)CCN(C(=O)c3ccc(Cl)cc3)CC2)cc1	25*	-5.77*	i	i	65.4%*	i	i	i	-0.93	0.5
Cc1nnc(SCc2cnc(-c3ccc(C(C)C)cc3)s2)n1C	100*	-11.7*	i	i	48.9%*	i	24.0%*	i	-0.926	3.5
CC(C)(C)NC(=O)c1ccc(COc2ccccc2Br)o1	i	-6.26*	i	i	i	i	x	x	x	x
CC(C)(C)c1ccc(S(=O)(=O)/N=C2\C=C(NS(=O)(=O)c3ccccc3)C(=O)c3ccccc32)cc1	100*	-8.71*	i	i	39.8%*	i	87.5%*	i	-0.946	-21.0
Cc1csc2c(N3CCN(C(=S)Nc4ccc(C(F)(F)F)cc4)CC3)ncnc12	100*	-6.16*	i	i	54.5%*	i	i	i	-1.14	-18.5
CC1(C)COCN1S(=O)(=O)c1ccc(C(=O)Nc2nnc(-c3ccc(Cl)s3)o2)cc1	100*	-5.78*	x	i	50.1%*	i	i	i	-0.858	-17.5
SMILES	ANO1 block	CHT block	ANO1 activ	CHT allo act	CHT inh conf	HEK293 MPD ctr	TMEM16A reconf	HEK293 Ca mobil	YFP-HEK293 quench	ClC-1 inh
O=C(CSc1nnc(CNC(=O)c2c(F)cccc2Cl)o1)NCCc1ccccc1	i	i	i	i	x	x	x	x	x	x
CC1CCN(CC(O)COc2ccc(OCC(O)CN3CCC(C)CC3)cc2)CC1 (stereo unspecified)	i	-10.4*	i	i	5.8%*	i	x	x	x	x
Cn1nc(C(F)(F)F)c(-c2ccc(F)cc2)c1NC(=O)c1cccnc1	i	i	i	i	x	x	x	x	x	x
C=CCN1C(c2ccc(Br)cc2)=CS/C1=C(\C#N)c1nnc(N2CCOCC2)n1-c1ccccc1	x	x	i	x	x	x	x	x	x	x
COc1ccc(C(=O)NCc2ccncc2)cc1S(=O)(=O)N1CCOCC1	x	x	i	x	x	x	x	x	x	x
Cc1c(N2CCCC2)cc2c(c1N)C(C)(C)CC2(C)C	i	i	i	i	x	x	x	x	x	x
CCOC(=O)c1c(CN(C)C)oc2cc(CN(C)C)c(O)c(CSc3ccccc3)c12	i	i	i	i	x	x	x	x	x	x
CC(=O)Nc1ccc(N2CCCC(C)C2)c([N+](=O)[O-])c1 (stereo unspecified)	i	i	i	i	x	x	x	x	x	x
CCc1cc(C(=O)Cc2ccc(F)cc2)c(O)cc1O	100*	-5.6*	i	i	42.8%*	i	68.5%*	i	-0.821	-10.5
COc1ccccc1NC(=O)CN1C(=O)CC(C)S(=O)(=O)c2ccccc21 (stereo unspecified)	i	i	i	i	x	x	x	x	x	x
CCn1c(SCC(=O)NC2CCCCC2C)nnc1-c1ccc(OC)cc1 (stereo unspecified)	i	i	i	i	x	x	x	x	x	x
COC(=O)CN1C(=O)S/C(=C/c2ccc(N3CCCCC3)o2)C1=O	i	-5.14*	i	i	i	i	x	x	x	x
Fc1ccc(Nc2nnc(C(F)(F)F)s2)cc1Cl	100*	-5.2*	-6.76*	i	50.7%*	i	49.0%*	i	-1.26	-43.0
